In PubChem BioAssay (NCI):
About 83,000 compounds went through this panel and 20% of them were active in at least one assay; those are over-represented in the sample as a whole.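 Treatment: one concentration, 48 hours, 96-well format. Scoring: percent growth, with anything below 10 considered active.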 The source made the active and inactive calls.

Test system: HCC-2998 colon
Experiment: NCI-60 one-dose screen, 48 h (100 = growth as untreated, 0 = no growth, -100 = all killed)
Conditions: 10 µM unless noted

Compound | growth
O=c1nc(Nc2ccc([N+](=O)[O-])cc2O)sc2ccccc12 | 62.4% (inactive)
O=C(CCCCCCNC(=O)c1csc(Br)n1)NO | 63% (inactive)
COC(=O)[C@@H](Cc1c[nH]c2ccccc12)NC(=O)CCCCOc1cc(O)c2c(=O)cc(-c3ccccc3)oc2c1 | 96.5% (inactive)
Clc1cccc(/C=N/Nc2nc(N/N=C/c3cccc(Cl)c3)nc(N3CCCCC3)n2)c1 | 108% (inactive)
COC(=O)c1ccc(NC2=C(Cl)C(=O)C(C)=C(C)C2=O)cc1 | 71.1% (inactive)
O=C(CSc1nnc(-c2ccc(Cl)cc2)n1-c1ccccc1)Nc1ccccc1Cl | 88.3% (inactive)
CN(C)CCNc1ccc2ncc(C#Cc3cncc(C(=O)Nc4ccc(CN5CCN(C)CC5)c(C(F)(F)F)c4)c3)n2n1 | -25.9% (active)
Cc1cc(=O)oc2cc(OCCCOc3ccc(/C=C/C(=O)Nc4ccc(Br)cc4)cc3)ccc12 | 96.6% (inactive)
CC(=O)OC[C@@]12Oc3c(cccc3-c3ccc(O)c4c3O[C@]3(COC(C)=O)C(=C4O)C(=O)C[C@H](C)[C@@H]3OC(C)=O)C(O)=C1C(=O)C[C@H](C)[C@@H]2OC(C)=O | 23.7% (inactive)
COc1ccc(/C=N/NC(=O)CSc2nc(-c3cnccn3)cc(-c3cccs3)c2C#N)cc1OC | 47.3% (inactive)
O=c1c2cc(-c3ccc(F)cc3F)ccc2n(O)c(=O)n1-c1cccc(C(F)(F)F)c1 | 9.79% (active)
C#C[C@]1(O)CC[C@H]2[C@@H]3CC=C4c5sc(Nc6ncccc6C)nc5CC[C@]4(C)[C@H]3CC[C@@]21C | 28.8% (inactive)
CCCCCc1ccc(S(=O)(=O)Nc2cc(-c3csc(N)n3)ccc2OC)cc1 | 111% (inactive)
O=c1oc2ccc(-c3ccc(F)cc3F)cc2c(=O)n1-c1ccc(Br)cc1F | 81.5% (inactive)

Test system: KM12 colon
Experiment: as above
Conditions: 10 µM unless noted

Compound | growth
C#C[C@]1(O)CC[C@H]2[C@@H]3CC=C4c5sc(NCc6ccccc6)nc5CC[C@]4(C)[C@H]3CC[C@@]21C | 18.9% (inactive)
Cn1cc(-c2cc3ncnc(Nc4ccc(NC(=O)Nc5cc(C(C)(C)C)on5)cc4)c3s2)cn1 | 15.7% (inactive)
CCc1cccc2c3c(sc12)C(c1ccc(F)cc1)C(C#N)=C(/N=C/c1ccc(Cl)cc1)O3 (stereo not given) | 16.1% (inactive)
C1=CC(c2nn3c(-c4ccccc4)nnc3s2)=Cc2ccccc2O1 | 85.5% (inactive)
Cc1ccc(-c2csc(N/N=C/c3cccs3)n2)cc1 | 90.8% (inactive)
C#C[C@]1(O)CC[C@H]2[C@@H]3CC=C4c5sc(Nc6ccc(C)cn6)nc5CC[C@]4(C)[C@H]3CC[C@@]21C | -35.5% (active)
COC(=O)c1ccc(NC2=C(Cl)C(=O)c3nc(C)ccc3C2=O)cc1 | 50.3% (inactive)
CCCCCN1C(=O)/C(=c2\sc3n(c2=O)C2C(NN=3)N(CC)C(=O)N2CC)c2cccc(C)c21 (stereo not given) | 26.6% (inactive)
COc1ccc(/C(=N\N=C(N)N)c2ccc(Cl)cc2)cc1OC | 61.5% (inactive)
CCCCCC[n+]1ccc(SCC(=O)n2ccc3ccccc32)c2ccccc21 | 84.3% (inactive)
NCCNC(=O)c1cccc(COc2ccccc2NC(=O)c2cc(Br)c(Br)[nH]2)c1 | 89.7% (inactive)
CC1CCN(CC(=O)Nn2c(COc3ccccc3)nc3ccccc3c2=O)CC1 | 45% (inactive)
CC(C)(C)Nc1nc2c(OCCc3ccccc3)cccn2c1-c1ccc([N+](=O)[O-])cc1 | 36.8% (inactive)
CC(C)(C)OC(=O)NCc1ccc(CNc2c([N+](=O)[O-])cnc3ccccc23)cc1 | 74.9% (inactive)
NC(=O)n1c(=O)n(-c2cccc(C(F)(F)F)c2)c(=O)c2cc(-c3ccc(F)cc3F)ccc21 | 5.24% (active)
CN1CCN(Cc2ccc(NC(=O)c3cncc(C#Cc4cnc5ccc(OCCCS(C)(=O)=O)nn45)c3)cc2C(F)(F)F)CC1 | -3.51% (active)
COc1ccc(NC2=C(Br)C(=O)C(C)=C(C)C2=O)cc1OC | 59.2% (inactive)
O=C1[C@@H]2Cc3c([nH]c4ccccc34)[C@H](c3ccc(Cl)cc3)N2C(=O)CN1C1CCN(Cc2ccccc2)CC1 | 57.6% (inactive)
CCOc1cccc(/C(N)=N/C(N)=N/c2nc3ccccc3s2)c1 | 46.4% (inactive)
O=C1CSC(c2cn(-c3ccccc3)nc2-c2ccc(Cl)cc2)N1c1ccccc1 (stereo not given) | 102% (inactive)
CC(Nc1c(C#N)cnc2ccc(-c3cncc(-c4n[nH]c(=O)o4)c3)cc12)c1ccccc1 (stereo not given) | 17.1% (inactive)
